Screens as filed in PubChem.
A selection: hits, their analogues and other compounds. The true share with any hit is near 5.4%.
ALR inh = inhibitors of human ALR sulfhydryl oxidase, primary screen, biochemical, H2O2 detection, HRP-luminol luminescence, single point; purified ALR, DTT oxidation; inhibition, % (concentration not given with the values); actives 3.8% (n = 290,000); AID 485317, 2010;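 active = mean replicate inhibition above about 79%, with every replicate also reaching it, limit read from the data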
Target sequence (P55789 whole entry, looked up): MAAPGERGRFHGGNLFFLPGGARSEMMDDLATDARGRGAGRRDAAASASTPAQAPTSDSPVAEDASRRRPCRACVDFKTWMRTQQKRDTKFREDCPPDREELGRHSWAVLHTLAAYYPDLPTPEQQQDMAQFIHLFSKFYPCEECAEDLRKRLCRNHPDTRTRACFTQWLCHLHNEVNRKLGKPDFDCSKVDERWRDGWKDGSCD
Exocytosis inh = LAMP-1 surface exposure blockers, TALL-104 cells – cell-based, flow cytometry, MLPCN library, primary screen; AID 651702, 2012; inhibition, % at 10 µM; TALL-104 LAMP-1 surface exposure; cells stimulated with thapsigargin and PMA; actives 0.66% (n = 360,000);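 active = inhibition above about 55%, limit read from the data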
PfM18AAP inh-1 = PfM18AAP inhibitors, malaria aminopeptidase, primary screen, biochemical, QFRET, recombinant enzyme. M18 aspartyl aminopeptidase (Plasmodium falciparum 3D7). H-Glu-NHMec fluorogenic cleavage. inhibition, % at 7.35 µM. actives 1.2% (n = 290,000). AID 1822, 2009;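 active = inhibition above the campaign mean inhibition over all tested compounds plus 3 SD, cut at about 28% in these data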;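 note: 0% = plate median of test compound wells and 100% = 2 mM ZnCl2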
GASC-1 inh = inhibitors of GASC-1 histone demethylase, primary screen, biochemical, fluorescence, DELFIA europium. Lysine-specific demethylase 4C (Homo sapiens), Q9H3R0. GST-JMJD2C(1-420) H3K9me3 demethylation. inhibition, % at 2.35 µM. actives 0.069% (n = 330,000). AID 2099, 2009;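 active = more than half of a compound's replicate wells show inhibition beyond 50%, single wells judged on their own value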;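 note: signal counts dimethyl H3K9 product captured on neutravidin plate; 0% = median of DMSO wells and 100% = 0.3 times that DMSO median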
MIN6 prolif = inducers of MIN6 beta-cell proliferation, primary screen, ATP luminescence, uHTS | MIN6 cells proliferation, ATPlite luminescence, 48 h; cells starved in 0.2% serum; 100% = growth in 10% serum | proliferation, % at 10 µM | actives 0.29% (n = 330,000) | AID 2380, 2010;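 active = compounds whose signal lies at least 3.5 SD above the mean of all wells on their plate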;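 note: 0% = DMSO-treated cells in low-serum medium and 100% = 10% serum control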
SMARCA2 act = SMARCA2 (BRM) function activators, primary screen, cell-based, luminescence, high throughput; activation, % at 9.1 µM; MG213 cells, MMTV-luciferase reporter, dexamethasone, overnight; actives 1% (n = 370,000); AID 652017, 2013; in the data active = activation above about 7.8%;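 note: 0% = vehicle wells and 100% = reference activator wells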
PfM18AAP inh-2 = PfM18AAP inhibitors, malaria aminopeptidase, confirmation, biochemical, QFRET, recombinant enzyme, triplicate; AID 2170, 2009; H-Glu-NHMec fluorogenic cleavage; inhibition, % at 7.35 µM; actives 28% (n = 2,400); shares compounds with PfM18AAP inh-1;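 active = mean inhibition over replicate wells above the hit cutoff set for the earlier primary screen, cut at about 29% in these data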;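 note: 0% = median of test compound wells and 100% = 2 mM ZnCl2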
CTSL1 confirm = cathepsin L1 inhibitors, retest, confirmation, counter-screen for PFM18AAP inhibitor project, biochemical, QFRET, triplicate; shares compounds with PfM18AAP inh-1; purified cathepsin L1, Z-Leu-Arg-MCA fluorescence; inhibition, % at 5.96 µM; 2,400 tested, under 10 active;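 active = average inhibition across replicates above the hit cutoff set in the earlier primary screen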;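 note: 0% = median of test compound wells and 100% = Z-Phe-Ala-diazomethylketone 1 µM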
Target sequence (P07711 whole entry, looked up): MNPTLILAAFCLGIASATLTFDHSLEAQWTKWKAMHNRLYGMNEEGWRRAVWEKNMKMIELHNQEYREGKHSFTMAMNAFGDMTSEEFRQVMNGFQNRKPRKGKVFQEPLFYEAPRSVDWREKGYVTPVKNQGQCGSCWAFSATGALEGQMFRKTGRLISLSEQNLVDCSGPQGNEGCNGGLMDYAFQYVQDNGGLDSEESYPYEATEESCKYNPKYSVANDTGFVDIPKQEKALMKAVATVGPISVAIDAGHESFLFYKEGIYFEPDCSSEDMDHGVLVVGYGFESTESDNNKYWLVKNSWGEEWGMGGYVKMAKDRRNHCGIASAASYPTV
Starred values were filed as active, the others as inactive; · = no result shown.

SMILES | ALR inh | Exocytosis inh | PfM18AAP inh-1 | GASC-1 inh | MIN6 prolif | SMARCA2 act | PfM18AAP inh-2 | CTSL1 confirm
Cn1c(N/N=C/c2c[nH]c3ccccc23)nc2ccccc21 | 98* | 10 | 54* | -2 | -4 | 3 | 7 | 5
COc1cccc2[nH]c(C(=O)NCC3CCCO3)cc12 (configuration not stated) | -30 | -4 | 2 | 8 | -1 | -1 | · | ·
Cc1oc(C(=O)O)cc1CSCc1ccoc1C(=O)O | 12 | 0 | -76 | 27 | 0 | 1 | · | ·
Cc1ccc(NNC(=O)c2ccc(Cl)cc2)nn1 | 2 | 1 | 33* | -4 | -2 | 2 | 1 | 1
Cc1ccc(NC(=O)C2(C)CCN2C(=O)Cc2ccccc2)cc1C (configuration not stated) | · | 0 | · | · | · | 1 | · | ·
COC(=O)C(N)Cc1ccc(O)c(O)c1 (configuration not stated) | 99* | 0 | 84* | 3 | -7 | -1 | 53* | -1
COc1ccc(-n2c(CNC(=O)COc3ccccc3)n[nH]c2=S)cc1 | 0 | 1 | 33* | 2 | -2 | 1 | 4 | -1
COc1cccc(/C=N/NC(=O)CNC(=O)c2ccco2)c1O | 63 | -1 | 10 | 0 | -2 | -4 | · | ·
Oc1cccc(NC(=S)Nc2ccccc2)c1 | 48 | -6 | 22 | -6 | -1 | 2 | -47 | 2
NC(=O)NC(=O)C(Nc1ccc(N2CCCCC2)cc1)c1ccccc1 (configuration not stated) | 99* | -9 | 41* | -12 | -2 | -3 | -35 | -5
O=C(CSc1ccc2ccccc2c1)Nn1cnnc1 | 51 | -4 | 65* | 20 | -3 | 2 | 51* | 0
COc1cc(CNc2ccc(CNc3ncn[nH]3)cc2)ccc1OCc1ccccc1 | -11 | -1 | 47* | -4 | 0 | -3 | -5 | 4
CCOC(=O)c1c(C)n(-c2ccc(C)cc2)c2c(C(C(C)=O)C(=O)O)c(Br)c(O)c(O)c12 (configuration not stated) | 17 | 3 | 65* | 3 | -4 | -2 | 37* | 3
CSc1ccc(NC(N)=S)cc1 | -2 | -3 | 0 | -2 | 1 | -1 | · | ·
C[n+]1ccc(CC2C(=[N+]([O-])[O-])C=Nc3ncnn32)cc1 (configuration not stated) | · | -7 | 32* | · | · | -2 | -10 | 6
COc1cccc(-c2nnc(SCc3cc(C)ccc3C)n2Cc2ccco2)c1 | · | · | · | · | · | -7 | · | ·
Cn1c(=O)c2c(ncn2CC(O)CNc2ccc(Br)cc2)n(C)c1=O (configuration not stated) | 62 | 0 | 2 | 64 | -2 | -5 | · | ·
Cc1n[nH]c(=S)n1/N=C/c1ccc(OCc2ccc(Cl)cc2)cc1 | · | 0 | -1 | -3 | -3 | 0 | · | ·
O=C(N[C@H](C(=O)N1CCC[C@H]1C(=O)NCc1ccccc1)c1ccccc1)c1ccccc1 | · | · | · | · | · | -1 | · | ·
CCOc1cc(/C=N/Nc2nnc(C)n2N)ccc1OC(C)=O | 14 | 2 | 34* | 3 | -1 | 6 | -59 | 0
COc1cccc(NC(=O)CSc2nc3ccccc3c(=O)n2CCCC(=O)N2CCCC2)c1 | -10 | 7 | 5 | 31 | 1 | 4 | · | ·
COc1cc2nc(SCc3ccc(F)cc3)n(Cc3cccs3)c(=N)c2cc1OC | -3 | -1 | 2 | 4 | -3 | -5 | · | ·
CCCc1nnc(NC(=O)CS(=O)(=O)c2ccccc2)s1 | -4 | -18 | 7 | 12 | 0 | 0 | · | ·
O=C(CSc1nc(-c2ccccc2)ns1)NCC1CCCO1 (configuration not stated) | 9 | -3 | 35* | 3 | 1 | 5 | -21 | 2
S=c1[nH]nc(Cc2noc3ccccc23)n1-c1ccccc1 | 86* | 1 | 33* | -6 | -4 | -3 | -1 | -3
SMILES | ALR inh | Exocytosis inh | PfM18AAP inh-1 | GASC-1 inh | MIN6 prolif | SMARCA2 act | PfM18AAP inh-2 | CTSL1 confirm
O=C(NCc1ccccn1)C(=O)N/N=C/c1ccc2c(c1)OCO2 | 1 | -1 | 37* | 2 | 0 | 0 | -25 | 7
Cc1cc(NC(=O)c2ccc(NC(=O)C3CCCO3)cc2)ccc1Br (configuration not stated) | 5 | 24 | 5 | 13 | -4 | -3 | · | ·
Cc1c(Cl)cccc1NC(=O)c1ncn[nH]1 | -1 | -5 | 37* | -7 | -2 | -5 | 36* | 0
CC(=O)Oc1ccc(C(=O)OCC(=O)c2c(N)n(C)c(=O)n(C)c2=O)cc1OC(C)=O | 99* | 2 | 43* | 39 | 2 | -1 | 1 | -5
Cc1ccc(C(=O)Nn2cnnc2)cc1S(=O)(=O)N1CCOCC1 | -2 | -1 | 51* | 0 | 0 | -1 | 44* | -4
Cc1ccccc1NC(=O)NNC(=O)c1ccc2ccccc2c1 | -1 | -4 | 15 | -8 | -2 | 1 | · | ·
COc1cc(C=O)ccc1OCCCOc1ccccc1[N+](=O)[O-] | · | -1 | -10 | 3 | 1 | -2 | · | ·
COCCCNC(=S)N/N=C/c1ccc(O)cc1O | 70 | 2 | 36* | 4 | -2 | -4 | 7 | 0
Cc1ccc(Cn2ccsc2=NC(=O)CCl)cc1 | 97* | -2 | 11 | · | -5 | -13 | · | ·
O=C1NC(=S)CN1c1ccccc1 | 40 | -2 | 42* | 6 | -1 | 2 | 13 | -4
COc1cccc(N2CCN(S(=O)(=O)c3cccc4cccnc34)CC2)c1 | 94* | 0 | 2 | -32 | 5 | -3 | · | ·
CC(C)Cn1c2ccccc2c2cc(C(=O)O)ccc21 | -16 | -1 | 55* | 1 | 4 | -3 | -43 | 1
O=C(Nn1cnnc1)c1csc2ccccc12 | 55 | -5 | 72* | -1 | 0 | 4 | 73* | -5
Cn1c(-c2ccc(Cl)nc2)nc2ccccc21 | -3 | 2 | 34* | 9 | 2 | -1 | -51 | -3
O=C(Nc1c(-c2ccc(F)cc2)nc2ncccn12)c1ccccc1 | · | · | · | · | · | -1 | · | ·
CCC(C)N(C(=O)CSc1nnc(-c2cc(OC)c(OC)c(OC)c2)o1)C(C)CC (configuration not stated) | · | · | · | · | · | -6 | · | ·
CCOc1ccc(N(CC(=O)Nc2c(C)n(C)n(-c3ccccc3)c2=O)S(=O)(=O)c2ccc(C)c(C)c2)cc1 | · | · | · | · | · | -5 | · | ·
Cc1cccc(-c2nnc(-c3ccccc3)o2)c1 | · | -2 | -9 | -7 | 0 | 5 | · | ·
CCn1c2ccccc2c2cc(NC(=O)CSc3nnc(-c4ccccc4)n3Cc3ccco3)ccc21 | · | · | · | · | · | -3 | · | ·
CCOC(=O)NC1(Nc2cccc(Cl)c2)Oc2ccccc2O1 | · | 2 | 52* | 2 | · | 1 | 63* | 1
